# Experimental data as given in article PMC7862700, “An all-to-all approach to the identification of sequence-specific readers for epigenetic DNA modifications on cytosine”.
# What was measured:
# Test in all cases: DAPPL (digital affinity profiling via proximity ligation, sequencing); 10 mM Tris-HCl pH 7.5, 50 mM NaCl, 1 mM DTT, 4% glycerol, room temperature, 30 min; GST-TFs on glutathione beads, 16-mer random dsDNA library, 0.1% formaldehyde crosslink after washing; high values mean tight binding
# Conditions in all cases: protein: recombinant; tags: N-terminal GST; dsDNA, one strand shown
# ERF = molecular target: T1, ERF (Homo sapiens, UniProt P50548 1-548)
# T1 sequence: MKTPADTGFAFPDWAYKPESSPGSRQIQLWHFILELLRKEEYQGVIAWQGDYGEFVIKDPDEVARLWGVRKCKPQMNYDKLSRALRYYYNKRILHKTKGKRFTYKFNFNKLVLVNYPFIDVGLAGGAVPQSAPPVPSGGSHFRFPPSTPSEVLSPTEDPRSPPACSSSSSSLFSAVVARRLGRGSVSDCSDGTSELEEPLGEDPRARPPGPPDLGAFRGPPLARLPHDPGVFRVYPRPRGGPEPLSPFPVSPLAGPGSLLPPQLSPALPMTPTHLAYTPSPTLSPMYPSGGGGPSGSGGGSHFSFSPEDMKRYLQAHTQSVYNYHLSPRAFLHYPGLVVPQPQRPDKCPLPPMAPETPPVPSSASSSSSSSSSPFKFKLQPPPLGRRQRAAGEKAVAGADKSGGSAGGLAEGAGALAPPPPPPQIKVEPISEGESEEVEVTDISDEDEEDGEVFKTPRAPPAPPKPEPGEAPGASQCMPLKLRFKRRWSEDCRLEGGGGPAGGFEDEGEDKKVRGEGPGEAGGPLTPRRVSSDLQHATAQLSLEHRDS
# Outline: (§1)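 After expression in yeast as GST fusions, human transcription factors were bound to glutathione beads, DNA-barcoded and mixed with a tag-only sample. The pools were incubated with 200 nmole of a 16-mer random double-stranded DNA library in Tris/NaCl/DTT/glycerol buffer (30 min, room temperature), washed and crosslinked with 0.1% formaldehyde. Proximity ligation with BsaI/T4 ligase ran for 1 h at 37 °C, before PCR amplification and sequencing on an Illumina NextSeq500. Binding signal is a hexamer's read frequency for a factor divided by its frequency for the tag-only sample.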
# ETV3L = molecular target: T2, ETV3L (Homo sapiens, UniProt Q6ZN32 1-361)
# T2 sequence: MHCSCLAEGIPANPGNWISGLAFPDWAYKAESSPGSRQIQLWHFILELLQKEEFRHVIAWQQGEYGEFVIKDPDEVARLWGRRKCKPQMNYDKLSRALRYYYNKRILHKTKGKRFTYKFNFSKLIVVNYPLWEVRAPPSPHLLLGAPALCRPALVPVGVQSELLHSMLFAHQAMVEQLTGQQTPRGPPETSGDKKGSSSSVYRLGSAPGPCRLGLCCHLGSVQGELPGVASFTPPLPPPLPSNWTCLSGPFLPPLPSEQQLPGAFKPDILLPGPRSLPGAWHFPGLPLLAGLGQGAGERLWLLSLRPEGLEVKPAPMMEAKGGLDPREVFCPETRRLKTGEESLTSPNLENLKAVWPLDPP
# Outline: as §1
# ETS2 = molecular target: T3, ETS2 (Homo sapiens, UniProt P15036 1-469)
# T3 sequence: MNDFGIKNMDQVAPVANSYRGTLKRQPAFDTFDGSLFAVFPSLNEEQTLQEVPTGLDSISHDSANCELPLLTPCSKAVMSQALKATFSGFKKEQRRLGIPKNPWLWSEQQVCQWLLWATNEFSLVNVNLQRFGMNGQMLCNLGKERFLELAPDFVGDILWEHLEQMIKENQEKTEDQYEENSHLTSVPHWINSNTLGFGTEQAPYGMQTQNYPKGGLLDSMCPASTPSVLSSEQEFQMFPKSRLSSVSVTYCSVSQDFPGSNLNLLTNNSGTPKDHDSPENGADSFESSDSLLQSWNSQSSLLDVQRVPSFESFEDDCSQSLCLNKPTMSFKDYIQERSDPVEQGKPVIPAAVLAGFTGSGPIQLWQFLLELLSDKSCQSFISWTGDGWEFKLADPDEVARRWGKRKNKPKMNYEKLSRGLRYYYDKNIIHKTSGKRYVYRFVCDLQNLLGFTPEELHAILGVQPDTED
# Outline: as §1
# SPDEF = molecular target: T4, SPDEF (Homo sapiens, UniProt O95238 1-335)
# T4 sequence: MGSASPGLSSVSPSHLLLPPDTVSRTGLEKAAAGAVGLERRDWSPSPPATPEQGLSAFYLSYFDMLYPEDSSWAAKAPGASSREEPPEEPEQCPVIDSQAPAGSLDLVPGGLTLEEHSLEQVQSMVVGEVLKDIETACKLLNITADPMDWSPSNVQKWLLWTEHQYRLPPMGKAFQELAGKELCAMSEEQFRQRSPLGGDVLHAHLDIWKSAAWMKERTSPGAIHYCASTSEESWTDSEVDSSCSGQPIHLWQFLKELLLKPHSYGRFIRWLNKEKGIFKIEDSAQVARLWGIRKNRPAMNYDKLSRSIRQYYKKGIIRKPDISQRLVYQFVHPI
# Outline: as §1
# ETV7 = molecular target: T5, ETV7 (Homo sapiens, UniProt Q9Y603 1-341)
# T5 sequence: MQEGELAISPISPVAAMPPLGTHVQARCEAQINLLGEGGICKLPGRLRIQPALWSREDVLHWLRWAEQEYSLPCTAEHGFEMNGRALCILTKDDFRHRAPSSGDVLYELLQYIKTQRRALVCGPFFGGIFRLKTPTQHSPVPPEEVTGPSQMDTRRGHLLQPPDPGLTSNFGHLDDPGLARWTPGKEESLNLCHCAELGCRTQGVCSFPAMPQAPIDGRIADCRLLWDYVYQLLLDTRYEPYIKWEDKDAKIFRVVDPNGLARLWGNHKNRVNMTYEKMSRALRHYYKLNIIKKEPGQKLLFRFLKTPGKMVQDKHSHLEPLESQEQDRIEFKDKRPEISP
# Outline: as §1
# ELF5 = molecular target: T6, ELF5 (Homo sapiens, UniProt Q9UKW6-2 1-255)
# T6 sequence: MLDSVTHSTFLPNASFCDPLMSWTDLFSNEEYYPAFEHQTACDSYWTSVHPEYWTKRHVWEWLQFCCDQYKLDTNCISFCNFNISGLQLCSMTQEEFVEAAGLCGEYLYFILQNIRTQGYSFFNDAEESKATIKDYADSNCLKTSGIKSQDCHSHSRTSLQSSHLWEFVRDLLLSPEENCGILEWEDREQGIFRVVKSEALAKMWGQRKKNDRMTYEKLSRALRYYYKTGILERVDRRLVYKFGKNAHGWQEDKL
# Outline: as §1
# ETV3 = molecular target: T7, ETV3 (Homo sapiens, UniProt P41162-2 1-143)
# T7 sequence: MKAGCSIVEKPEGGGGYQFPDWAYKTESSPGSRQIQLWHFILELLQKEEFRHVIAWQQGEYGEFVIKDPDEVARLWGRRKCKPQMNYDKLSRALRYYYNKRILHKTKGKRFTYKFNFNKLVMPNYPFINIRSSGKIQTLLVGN
# Outline: as §1
# ETV6 = ETV6 (Homo sapiens, UniProt P41212 1-452)
# Chain of ETV6 (P41212 whole entry): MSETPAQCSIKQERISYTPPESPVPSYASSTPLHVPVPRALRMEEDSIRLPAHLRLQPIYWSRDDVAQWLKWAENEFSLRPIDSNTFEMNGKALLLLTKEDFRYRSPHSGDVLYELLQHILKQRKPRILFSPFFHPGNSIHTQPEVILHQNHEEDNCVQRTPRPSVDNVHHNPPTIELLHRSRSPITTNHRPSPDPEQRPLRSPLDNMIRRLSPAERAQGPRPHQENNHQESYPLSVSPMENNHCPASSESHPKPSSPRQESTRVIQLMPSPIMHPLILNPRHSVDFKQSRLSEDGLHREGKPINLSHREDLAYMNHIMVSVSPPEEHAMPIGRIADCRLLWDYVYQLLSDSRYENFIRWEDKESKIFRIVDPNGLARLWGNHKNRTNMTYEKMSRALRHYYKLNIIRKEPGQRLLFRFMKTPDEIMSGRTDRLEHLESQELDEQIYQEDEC
# Outline: as §1
Sequence,binding signal (ERF),binding signal (ETV3L),binding signal (ETS2),binding signal (SPDEF),binding signal (ETV7),binding signal (ELF5),binding signal (ETV3),binding signal (ETV6)
CTCCAA,"1.32 fold enrichment (6-mer frequency, TF over GST control)","1.28 fold enrichment (6-mer frequency, TF over GST control)","1.32 fold enrichment (6-mer frequency, TF over GST control)","1.33 fold enrichment (6-mer frequency, TF over GST control)","1.52 fold enrichment (6-mer frequency, TF over GST control)","1.23 fold enrichment (6-mer frequency, TF over GST control)","1.23 fold enrichment (6-mer frequency, TF over GST control)","1.28 fold enrichment (6-mer frequency, TF over GST control)"
TTACAT,"1.41 fold enrichment (6-mer frequency, TF over GST control)","1.26 fold enrichment (6-mer frequency, TF over GST control)","1.34 fold enrichment (6-mer frequency, TF over GST control)","1.41 fold enrichment (6-mer frequency, TF over GST control)","1.2 fold enrichment (6-mer frequency, TF over GST control)","1.35 fold enrichment (6-mer frequency, TF over GST control)","1.3 fold enrichment (6-mer frequency, TF over GST control)","1.27 fold enrichment (6-mer frequency, TF over GST control)"
ATGAAT,"1.16 fold enrichment (6-mer frequency, TF over GST control)","1.14 fold enrichment (6-mer frequency, TF over GST control)","1.17 fold enrichment (6-mer frequency, TF over GST control)","1.06 fold enrichment (6-mer frequency, TF over GST control)","1.19 fold enrichment (6-mer frequency, TF over GST control)","1.09 fold enrichment (6-mer frequency, TF over GST control)","1.2 fold enrichment (6-mer frequency, TF over GST control)","1.15 fold enrichment (6-mer frequency, TF over GST control)"
TAAACT,"1.35 fold enrichment (6-mer frequency, TF over GST control)","1.17 fold enrichment (6-mer frequency, TF over GST control)","1.18 fold enrichment (6-mer frequency, TF over GST control)","1.01 fold enrichment (6-mer frequency, TF over GST control)","1.04 fold enrichment (6-mer frequency, TF over GST control)","1.16 fold enrichment (6-mer frequency, TF over GST control)","1.15 fold enrichment (6-mer frequency, TF over GST control)","1.13 fold enrichment (6-mer frequency, TF over GST control)"
TACGCG,"1.13 fold enrichment (6-mer frequency, TF over GST control)","1.13 fold enrichment (6-mer frequency, TF over GST control)","1.14 fold enrichment (6-mer frequency, TF over GST control)","1.23 fold enrichment (6-mer frequency, TF over GST control)","1.02 fold enrichment (6-mer frequency, TF over GST control)","1.09 fold enrichment (6-mer frequency, TF over GST control)","1.16 fold enrichment (6-mer frequency, TF over GST control)","1.15 fold enrichment (6-mer frequency, TF over GST control)"
TTAACC,"1.23 fold enrichment (6-mer frequency, TF over GST control)","1.32 fold enrichment (6-mer frequency, TF over GST control)","1.29 fold enrichment (6-mer frequency, TF over GST control)","1.35 fold enrichment (6-mer frequency, TF over GST control)","1.23 fold enrichment (6-mer frequency, TF over GST control)","1.28 fold enrichment (6-mer frequency, TF over GST control)","1.38 fold enrichment (6-mer frequency, TF over GST control)","1.32 fold enrichment (6-mer frequency, TF over GST control)"
TTATTG,"1.37 fold enrichment (6-mer frequency, TF over GST control)","1.37 fold enrichment (6-mer frequency, TF over GST control)","1.27 fold enrichment (6-mer frequency, TF over GST control)","1.21 fold enrichment (6-mer frequency, TF over GST control)","1.4 fold enrichment (6-mer frequency, TF over GST control)","1.2 fold enrichment (6-mer frequency, TF over GST control)","1.34 fold enrichment (6-mer frequency, TF over GST control)","1.27 fold enrichment (6-mer frequency, TF over GST control)"
CCCTCG,"1.24 fold enrichment (6-mer frequency, TF over GST control)","1.24 fold enrichment (6-mer frequency, TF over GST control)","1.29 fold enrichment (6-mer frequency, TF over GST control)","1.23 fold enrichment (6-mer frequency, TF over GST control)","1.3 fold enrichment (6-mer frequency, TF over GST control)","1.19 fold enrichment (6-mer frequency, TF over GST control)","1.16 fold enrichment (6-mer frequency, TF over GST control)","1.18 fold enrichment (6-mer frequency, TF over GST control)"
CTCACG,"1.25 fold enrichment (6-mer frequency, TF over GST control)","1.3 fold enrichment (6-mer frequency, TF over GST control)","1.4 fold enrichment (6-mer frequency, TF over GST control)","1.26 fold enrichment (6-mer frequency, TF over GST control)","1.25 fold enrichment (6-mer frequency, TF over GST control)","1.26 fold enrichment (6-mer frequency, TF over GST control)","1.23 fold enrichment (6-mer frequency, TF over GST control)","1.25 fold enrichment (6-mer frequency, TF over GST control)"
TACCAT,"1.22 fold enrichment (6-mer frequency, TF over GST control)","1.25 fold enrichment (6-mer frequency, TF over GST control)","1.22 fold enrichment (6-mer frequency, TF over GST control)","1.16 fold enrichment (6-mer frequency, TF over GST control)","1.16 fold enrichment (6-mer frequency, TF over GST control)","1.14 fold enrichment (6-mer frequency, TF over GST control)","1.17 fold enrichment (6-mer frequency, TF over GST control)","1.17 fold enrichment (6-mer frequency, TF over GST control)"
TCTCGG,"1.24 fold enrichment (6-mer frequency, TF over GST control)","1.48 fold enrichment (6-mer frequency, TF over GST control)","1.3 fold enrichment (6-mer frequency, TF over GST control)","1.24 fold enrichment (6-mer frequency, TF over GST control)","1.23 fold enrichment (6-mer frequency, TF over GST control)","1.32 fold enrichment (6-mer frequency, TF over GST control)","1.37 fold enrichment (6-mer frequency, TF over GST control)","1.33 fold enrichment (6-mer frequency, TF over GST control)"
CCTCCT,"1.64 fold enrichment (6-mer frequency, TF over GST control)","1.44 fold enrichment (6-mer frequency, TF over GST control)","1.57 fold enrichment (6-mer frequency, TF over GST control)","1.58 fold enrichment (6-mer frequency, TF over GST control)","1.61 fold enrichment (6-mer frequency, TF over GST control)","1.9 fold enrichment (6-mer frequency, TF over GST control)","1.46 fold enrichment (6-mer frequency, TF over GST control)","1.55 fold enrichment (6-mer frequency, TF over GST control)"
ATAACA,"1.31 fold enrichment (6-mer frequency, TF over GST control)","1.28 fold enrichment (6-mer frequency, TF over GST control)","1.27 fold enrichment (6-mer frequency, TF over GST control)","1.21 fold enrichment (6-mer frequency, TF over GST control)","1.32 fold enrichment (6-mer frequency, TF over GST control)","1.28 fold enrichment (6-mer frequency, TF over GST control)","1.2 fold enrichment (6-mer frequency, TF over GST control)","1.26 fold enrichment (6-mer frequency, TF over GST control)"
AAGTTA,"1.24 fold enrichment (6-mer frequency, TF over GST control)","1.18 fold enrichment (6-mer frequency, TF over GST control)","1.24 fold enrichment (6-mer frequency, TF over GST control)","1.08 fold enrichment (6-mer frequency, TF over GST control)","1.21 fold enrichment (6-mer frequency, TF over GST control)","1.21 fold enrichment (6-mer frequency, TF over GST control)","1.19 fold enrichment (6-mer frequency, TF over GST control)","1.3 fold enrichment (6-mer frequency, TF over GST control)"
ATTTGG,"1.54 fold enrichment (6-mer frequency, TF over GST control)","1.46 fold enrichment (6-mer frequency, TF over GST control)","1.38 fold enrichment (6-mer frequency, TF over GST control)","1.34 fold enrichment (6-mer frequency, TF over GST control)","1.41 fold enrichment (6-mer frequency, TF over GST control)","1.37 fold enrichment (6-mer frequency, TF over GST control)","1.35 fold enrichment (6-mer frequency, TF over GST control)","1.45 fold enrichment (6-mer frequency, TF over GST control)"
